A short description of assay [1]: NCI Yeast Anticancer Drug Screen. Data for the rad50 strain (AID 155).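 Note: 0% = growth of vehicle-only cultures of the same strain.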 The conditions noted are these: S. cerevisiae rad50 strain growth inhibition, active compounds read high. The procedure, abridged:
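Relative growth inhibition (compound vs vehicle) was measured in yeast with a defined repair-gene alteration.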

Assay [2] in a line: NCI Yeast Anticancer Drug Screen. Data for the mec2-1 strain (AID 157). To be noted: S. cerevisiae mec2-1 strain, active compounds read high. The procedure, abridged: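 Each compound was tested on mec2-1 yeast, a strain altered in DNA damage repair or cell cycle control. Growth inhibition is reported relative to vehicle.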
Assay [3] in a line: NCI Yeast Anticancer Drug Screen. Data for the sgs1 mgt1 strain (AID 161).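 Note: 0% = growth of cultures given vehicle only.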 The conditions noted are these: S. cerevisiae sgs1 mgt1 strain, active compounds read high. The procedure, abridged: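 Read-out: growth inhibition vs vehicle controls. Cells: mutant yeast strain deficient in DNA damage repair.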
Assay [4] is described as follows: NCI Yeast Anticancer Drug Screen. Data for the cln2 rad14 strain (AID 165).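 Note: 0% = growth equal to vehicle treated cultures.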 To be noted: S. cerevisiae cln2 rad14 strain, active compounds read high. The procedure, abridged: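 Test compounds were added to cln2 rad14 yeast cultures; inhibition of growth was then determined by comparison with vehicle treatment.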
The nature of assay [5]: NCI Yeast Anticancer Drug Screen. Data for the bub3 strain (AID 167). The conditions noted are these: S. cerevisiae bub3 mutant strain, active compounds read high. The procedure, abridged: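 Screening used yeast with an engineered genetic alteration affecting cell cycle control. Compound-exposed cultures were compared with vehicle cultures, and reduced growth was taken as inhibition.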

Assay [6] can be described thus: NCI Yeast Anticancer Drug Screen. Data for the mlh1 rad18 strain (AID 175). The conditions noted are these: S. cerevisiae mlh1 rad18 strain growth inhibition, active compounds read high. The procedure, abridged:
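Inhibition values reflect reduced growth of mutant yeast versus vehicle-treated controls following compound exposure; the mutations affect DNA damage repair.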

Setting [7] is: at 5.0 µM (retest, dose inferred, filed as 0.5).
[8] abbreviates: at 50.0 µM (retest, dose inferred, filed as 5.0).

Compounds without any hit were thinned out: in the full panel of roughly 79,000, 15% have a hit. A number with no mark means an inactive call. Calls of active or inactive are those of the source. Cut-off read from the data, not from the text of the source: active = growth inhibition above about 70%; inactive = the rest.

Turning to `CCCCCCCCCCCC[n+]1cc2ccccc2cc1C`, the growth inhibition was 98% (active) in assay [1] (setting [7]); 98% (active) in assay [1] (setting [8]); 91.7% (active) in assay [1] (at 50.0 µM); 99% (active) in assay [2] (setting [7]); 99% (active) in assay [2] (setting [8]); 90.8% (active) in assay [2] (at 50.0 µM). Further, the growth inhibition in assay [3] (setting [7]) was 98% (active); in assay [3] (setting [8]), 99% (active); in assay [3] (at 50.0 µM), 88.5% (active); in assay [4] (setting [7]), 97% (active); in assay [4] (setting [8]) it was 99% (active); in assay [4] (at 50.0 µM), 86.7% (active). For the same compound, the growth inhibition is 99% (active) in assay [5] (setting [7]); 99% (active) in assay [5] (setting [8]); 93.2% (active) in assay [5] (at 50.0 µM); 97% (active) in assay [6] (setting [7]); 98% (active) in assay [6] (setting [8]); 90.8% (active) in assay [6] (at 50.0 µM).

As to `COc1ccc(OC)c(C[P+](c2ccccc2)(c2ccccc2)c2ccccc2)c1`, the growth inhibition was 97% (active) in assay [1] (setting [7]); 96% (active) in assay [1] (setting [8]); 98.7% (active) in assay [1] (at 50.0 µM); 97% (active) in assay [2] (setting [7]); 99% (active) in assay [2] (setting [8]); 98.9% (active) in assay [2] (at 50.0 µM). Besides, the growth inhibition in assay [3] (setting [7]) is 97% (active); in assay [3] (setting [8]), 99% (active); in assay [3] (at 50.0 µM), 98.5% (active); in assay [4] (setting [7]), 92% (active); in assay [4] (setting [8]), 99% (active); in assay [4] (at 50.0 µM), 98.8% (active). Further, the growth inhibition in assay [5] (setting [7]) was 96% (active); in assay [5] (setting [8]), 99% (active); in assay [5] (at 50.0 µM) it was 99% (active); in assay [6] (setting [7]) it was 98% (active); in assay [6] (setting [8]), 99% (active); in assay [6] (at 50.0 µM), 99% (active).

With `N/C(CC(=O)NOC(=O)c1ccccc1)=N/OC(=O)c1ccccc1`, the growth inhibition in assay [1] (setting [7]) was 55%; in assay [1] (setting [8]), 99% (active); in assay [1] (at 50.0 µM) it was 99% (active); in assay [2] (setting [7]), 19%; in assay [2] (setting [8]), 99% (active); in assay [2] (at 50.0 µM), 99.5% (active). The growth inhibition in assay [3] (setting [7]) was 54%; in assay [3] (setting [8]), 62%; in assay [3] (at 50.0 µM), 99.5% (active); in assay [4] (setting [7]), 6%; in assay [4] (setting [8]) it was 100% (active); in assay [4] (at 50.0 µM), 99% (active). The growth inhibition in assay [5] (setting [7]) is -6%; in assay [5] (setting [8]), 99% (active); in assay [5] (at 50.0 µM), 99.2% (active); in assay [6] (setting [7]) it was 27%; in assay [6] (setting [8]), 99% (active); in assay [6] (at 50.0 µM), 99.2% (active).

Consider `CCCCOC(=O)C(C)OC(=O)NNc1ccccc1` (configuration not stated), for which the growth inhibition in assay [1] (setting [7]) was 10%; in assay [1] (setting [8]), 51%; in assay [1] (at 50.0 µM), 48.2%; in assay [2] (setting [7]) it was 0%; in assay [2] (setting [8]), 12%; in assay [2] (at 50.0 µM) it was 36%. In addition, the growth inhibition is 1% in assay [3] (setting [7]); 39% in assay [3] (setting [8]); 36% in assay [3] (at 50.0 µM); 7% in assay [4] (setting [7]); 34% in assay [4] (setting [8]); 36.7% in assay [4] (at 50.0 µM). Moreover, the growth inhibition in assay [5] (setting [7]) is 9%; in assay [5] (setting [8]), 88% (active); in assay [5] (at 50.0 µM), 99% (active); in assay [6] (setting [7]), 6%; in assay [6] (setting [8]) it was 87% (active); in assay [6] (at 50.0 µM), 67%.
